An excerpt weighted towards active compounds, which were near 1.2% of everything screened.
p53null 32C tox: kills p53 null cells at the permissive temperature. H1299-neo p53 null cells, ATP luminescence, 24 h, 32C. Potency, µM (top dose mostly 46.1 µM), inactives show at the top dose activity change, negative = cytotoxicity, actives largely listed as cytotoxic. actives 0.62% (n = 55,000);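 note: 0% = DMSO only and -100% = full killing by 100 µM tamoxifen; nearly all actives have a fitted effect of over 55% in size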
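AC50 values derive from Hill modelling of qHTS concentration-response data (up to 46 uM) in H1299-neo cells. Cells were treated 24 h at 32C following overnight attachment at 37C; viability was read as cellular ATP.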
p53null 39C kill: kills p53 null cells at the nonpermissive temperature. H1299 p53-null (neo) cells, 39C, ATPlite viability, 24 h. Potency, µM (highest dose often 46.1 µM), without a hit: at the top dose activity, negative = cell killing, most hits filed as cytotoxic. actives 0.97% (n = 55,000). AID 904;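 note: 0% = DMSO only and -100% = full killing by 100 µM tamoxifen; nearly all actives have a fitted effect of over 50% in size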
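Cells seeded at 600/well, 37C overnight. Compound added (up to 46 uM), plates shifted to 39C for 24 hr. ATPlite added, luminescence read after 20 min at room temperature.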
FH mod: Identification of activators of human fumarate hydratase by quantitative high-throughput screening. Fumarate hydratase, mitochondrial (Homo sapiens), P07954. FH coupled MDH/diaphorase resazurin fluorescence, 15 min. Potency, µM (highest dose often 79.9 µM), for inactives: at the top dose activity change, negative = inhibition, usual class: inhibitors. actives 0.22% (n = 54,000). AID 1347055, 2019; note: the screen sought activators but most active calls are inhibition curves; nearly all actives have a fitted effect of over 45% in size
Target sequence (P07954 whole entry, looked up): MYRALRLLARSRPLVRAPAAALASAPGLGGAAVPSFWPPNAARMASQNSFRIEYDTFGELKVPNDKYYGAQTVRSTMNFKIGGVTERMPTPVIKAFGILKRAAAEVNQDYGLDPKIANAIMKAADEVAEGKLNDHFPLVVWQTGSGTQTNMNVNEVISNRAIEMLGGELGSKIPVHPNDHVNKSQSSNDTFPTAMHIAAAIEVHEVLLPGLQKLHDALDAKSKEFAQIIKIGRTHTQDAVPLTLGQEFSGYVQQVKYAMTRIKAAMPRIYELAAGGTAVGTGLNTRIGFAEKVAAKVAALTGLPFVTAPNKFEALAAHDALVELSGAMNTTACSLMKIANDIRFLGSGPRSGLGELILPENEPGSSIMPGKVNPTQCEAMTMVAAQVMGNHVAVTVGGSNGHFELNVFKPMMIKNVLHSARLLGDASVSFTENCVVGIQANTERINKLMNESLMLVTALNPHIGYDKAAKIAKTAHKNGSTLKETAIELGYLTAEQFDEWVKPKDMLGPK
* hit, by the source's call; ? = inconclusive; . = no result given; [ ] = dose if it differs, or a comment. Calls come from the whole dose curve; as a rule, active = well fitted curve in the direction sought with a large enough effect; inconclusive = small, poorly fitted or top-dose-only effect, or another doubt; inactive = no such curve, though single readings can be large; an effect the other way counts as inactive or inconclusive. Unless noted, % is set by controls: 0 for no effect and ±100 for the full control effect; potency is the fitted concentration of half-maximal effect.

SMILES	p53null 32C tox	p53null 39C kill	FH mod
CC(C)(C)NS(=O)(=O)c1ccc(-c2ccc3[nH]nc(N)c3c2)cc1	.	.	0%
CC(C)CCC[C@@H](C)[C@H]1CC[C@H]2[C@@H]3CC(=O)[C@H]4C[C@@H](O)CC[C@]4(C)[C@H]3CC[C@]12C	.	.	15%
COc1ccc(/C=C\c2onc(C)c2S(=O)(=O)N2CCC(C(=O)Nc3ccc(C)c(F)c3)CC2)cc1	6%	10%	-23%
CC(C)O[C@@H]1O[C@H](CO)[C@@H](O)[C@H](O)[C@H]1O	.	.	7%
CSc1ccc(/C=C/c2nc3ccccc3n2S(=O)(=O)c2ccc(Br)cc2)cc1	3.2µM*	2.5µM*	-24%
N=c1n(CCO)c2ccccc2n1CCOc1ccc(F)cc1	-2%	-3%	.
CC(C)c1ccc(C2=CC(c3cccc(Cl)c3)n3c(nc4ccccc43)N2)cc1 (stereo unspecified)	22µM*	?	1%
CCC(C)C(=O)OC1CC(O)C23C4OCC5(C(O)CC2C1(C)C(O)O4)C3C(=O)C(O)C1(C)C(O)(c2ccoc2)CC2OC251 (stereo unspecified)	.	.	-7%[20.6 µM]
COc1cccc(-c2oc3ccc(C)cc3c(=O)c2O)c1	?	22µM*	-18%
COCCN1C(=O)c2[nH]nc(-c3ccccc3O)c2C1c1ccc(Cl)c(Cl)c1 (stereo unspecified)	51%	16µM*	-32%
CCOc1ccc(OCC)c(NC(=O)c2cc3ccccn3n2)c1	-17%	-4%	.
Cc1nnc(SCC(=O)NCc2cccc(F)c2)c2nn(-c3ccccc3)c(C)c12	22%	27%	-2%
COc1ccc(C)cc1Nc1c2c(nc3ccccc13)CCC2	-10%	16µM*	-22%
Clc1ccc(-c2cn3cc(Cc4ccccc4)sc3n2)cc1	?	16µM*	4%
O[C@@](Cc1ncc(CC2(C(F)(F)F)CC2)[nH]1)(c1ccc(-n2cccn2)cc1)C(F)(F)F	.	.	-2%
O=C(O)C(Cc1ccccc1)NC(=O)C1CCCN1 (stereo unspecified)	.	.	7%
C=C1CCC2C(C)(C(=O)OC)CCCC2(C)C1CCC(C)CC(=O)O (stereo unspecified)	.	.	0%[53.3 µM]
CC(C)(C)c1cc(C(C)(C)C)c2oc(=O)c(-c3nc4ccccc4[nH]3)cc2c1	-2%	12%	2%
C=CCNC(=O)/C(C#N)=C\c1cc(Cl)c(OCC)c(OC)c1	-13%	-2%	.
C/C=C1\[C@H](O[C@@H]2O[C@H](CO)[C@@H](O)[C@H](O)[C@H]2O)OC=C2C(=O)OCCc3ccc(O)c(c3)Oc3ccc(cc3)CCOC(=O)C[C@H]21	.	.	-10%[20.6 µM]
COc1ccccc1-c1nnc(Nc2nc3c(OC)cccc3s2)o1	-20%	?	.
CO[C@H]1[C@@H](O)[C@H](O[C@H]2CC[C@@]3(C)C(CCC4C3CC[C@]35COC6(COC(=O)C6)C3CCC45O)C2)O[C@@H](C)[C@@H]1OC1OC(CO)C(OC2OC(CO)C(O)C(O)C2O)C(O)C1O (stereo partly specified)	.	.	1%[20.6 µM]
Cc1cc(C)cc(C(=O)Nc2nnc(SCC(=O)N3CCCc4ccccc43)s2)c1	-11%	.	.
COc1ccc(Nc2c3c(nc4ccc(NC(=O)/C=C/c5cc(OC)c(OC)c(OC)c5)cc24)CCCC3)cc1OC	13µM*	7.1µM*	?
CC(=O)N[C@H](Cc1c[nH]c2ccccc12)C(=O)OCc1cc(C(F)(F)F)cc(C(F)(F)F)c1	.	.	-15%
SMILES	p53null 32C tox	p53null 39C kill	FH mod
Cc1ccc(C)c(-c2nnc(NC(=O)c3ccc4c(c3)OCCO4)o2)c1	-12%	7.9µM*	20%
Cc1cccc(/C=C(\C#N)c2nc3ccccc3c(=O)[nH]2)c1	1%	-9%	-8%
CCN(CC)CCn1c(=N)n(CC(O)COc2ccccc2C)c2ccccc21 (stereo unspecified)	-2%	18µM*	5%
CCc1ccc(C2=CC(c3cccc(OC)c3OC)n3c(nc4ccccc43)N2)cc1 (stereo unspecified)	14µM*	?	-4%
CC(/C=N/Nc1nc2ccccc2[nH]1)=C\c1ccccc1	7.9µM*	?	.
CC(C)c1ccc(OC(=O)c2cc(-c3ccc4c(c3)OCCO4)on2)cc1	13µM*	32µM*	-30%
COc1ccc(NC(=O)c2cccs2)cc1	?	-9%	.
Fc1ccc(-c2cn3cc(Cc4ccccc4Cl)sc3n2)cc1	?	7.9µM*	-8%
COc1ccc(C(Nc2ccccn2)c2ccc3ccc(C)nc3c2O)cc1C (stereo unspecified)	?	?	12%
Nc1ccccc1N1CCN(C(=O)c2ccccc2)CC1	2%	-4%	.
CC1CCCC(SCC(O)C(=O)O)CC(=O)c2c(O)cc(O)cc2CC(=O)O1 (stereo unspecified)	.	.	0%[53.3 µM]
CCOc1ccccc1NS(=O)(=O)c1ccc2oc(=O)c3ncn(C)c3c2c1	-18%	20µM*	.
CCCC(=O)C1CCN(c2ncnc3c2CN(C(=O)c2ccc(-c4ccccc4)cc2)CC3)CC1	.	.	0%
Cc1c(-c2nc(-c3ccccc3F)no2)nnn1-c1cc(F)ccc1F	?	3.2µM*	-1%
Cc1ccccc1OC(=O)c1cc(-c2ccc3c(c2)OCCO3)on1	?	?	-8%
CCCC(=O)C1(c2ccccc2)CCN(C(=O)[C@@H](Cc2ccc(OC)cc2)NC(=O)[C@@H](N)Cc2cncn2C)CC1	.	.	11%
CS(=O)(=O)c1ccc(Sc2nc3ccccc3s2)c([N+](=O)[O-])c1	13µM*	.	.
CCc1ccccc1-n1nnc(-c2nc(-c3ccccc3F)no2)c1C	?	-23%	-15%
COc1ccc(-c2cnnc(N/N=C/C(C)=C/c3ccccc3)n2)cc1	2%	23%[1.84 µM]	.
Cc1ccc(C)c(N2CCN(C(=O)c3noc4c3CCCCC4)CC2)c1	40%	2%	-16%
O=C(C=Cc1ccc(O)cc1)c1ccc(O)cc1O	.	.	-21%[53.3 µM]
CCC(CCO[C@@H]1O[C@H](CO[C@H]2OC[C@](O)(CO)[C@H]2O)[C@@H](O)[C@H](O)[C@H]1O)C(C)(C)O (stereo partly specified)	.	.	-2%[53.3 µM]
CSc1ccc(CCNC(=O)CCCn2c(=O)c3cccn3c3ccccc32)cc1	59%	13µM*	-18%
C=C(C)C1Cc2c(ccc3c2OCC(c2ccc(O)cc2O)C3)O1 (stereo unspecified)	.	.	-19%[53.3 µM]
COc1cccc(/C=N/Nc2nnc(C)n2N)c1OCc1ccccc1Cl	.	18µM*	.
SMILES	p53null 32C tox	p53null 39C kill	FH mod
COc1ccc(C(=O)NCC(c2cccnc2)N2CCN(c3ccc(F)cc3)CC2)cc1OC (stereo unspecified)	-11%	-1%	.
CCOc1ccc(S(=O)(=O)Nc2nc3ccccc3nc2Nc2ccc(OC)cc2)cc1	9%	15%	-23%
Cc1cccc(N=C/C(C(=O)C(F)(F)F)=C(\O)c2ccco2)c1	6%	.	.
C[C@@H]1O[C@@H](O[C@H]2[C@H](O[C@H]3[C@H](O[C@H]4CC[C@@]5(CO)C(CC[C@]6(C)C5CC=C5C7CC(C)(C)C[C@@H](O)[C@]7(C)CC[C@]56C)C4(C)C)O[C@H](C(=O)O)[C@@H](O)[C@@H]3O)OC[C@@H](O)[C@@H]2O)[C@H](O)[C@H](O)[C@H]1O (stereo partly specified)	.	.	-1%[20.6 µM]
CC(C)Oc1ccc(CNC(=O)c2cccc(NC(=O)c3nsc4ccccc34)c2)cc1	?	-26%	-28%
CC(C)(C)c1ccc(S(=O)(=O)Nc2ccc(Cl)cc2C(=O)c2cc[n+]([O-])cc2)cc1	.	.	-4%
O=C(/C(C=Nc1ccc(F)cc1)=C(/O)c1ccco1)C(F)(F)F	7.9µM*	?	.

Compound activity as filed in PubChem BioAssay.
